# Reference: article PMC5540273 (PLoS ONE, 2017)
# Experiments:
# Conditions in all cases: concentration: 1 μM, replicates: in singlicate; n = 1
# ACVR1B = tested on: ACVR1B
# ACVR1 = tested on: ACVR1
# ACVR2A = tested on: ACVR2A
# ACVR2B = tested on: ACVR2B
# ACVRL1 = tested on: ACVRL1
# ADCK3 = tested on: T1, ADCK3
# T1 construct: gene CABC1
# ADCK4 = tested on: ADCK4
# AKT1 = tested on: AKT1
# AKT2 = tested on: AKT2
# AKT3 = tested on: AKT3
# 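Also: KINOMEscan kinase panel screen.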
Structure (SMILES),%Inh (ACVR1B),%Inh (ACVR1),%Inh (ACVR2A),%Inh (ACVR2B),%Inh (ACVRL1),%Inh (ADCK3),%Inh (ADCK4),%Inh (AKT1),%Inh (AKT2),%Inh (AKT3)
Nc1ncnc2c1ncn2-c1cccc(F)c1 [SKF-97560],0%,1%,0%,0%,0%,21%,0%,9%,12%,0%
OCCCNc1nccc(-c2c(-c3cccc(C(F)(F)F)c3)nn3cc(C(F)(F)F)ccc23)n1 [GW630813],0%,0%,0%,0%,0%,68%,43%,0%,0%,0%
COc1cc(Nc2ccnc3ccc(C(F)(F)F)cc23)cc(OC)c1OC [GW577382],0%,67%,0%,0%,52%,86%,54%,0%,20%,0%
Nc1ncnc2c1ncn2-c1cccc2ccccc12 [SKF-97184],0%,0%,0%,0%,26%,0%,52%,8%,0%,0%
COc1cc2ncn(-c3cc(OCc4ccncc4Br)c(C(N)=O)s3)c2cc1OC [GW854278],9%,5%,8%,2%,0%,15%,0%,0%,0%,0%
CCc1nc(-c2cccc(C)c2)c(-c2ccncc2)s1,20%,3%,5%,0%,5%,55%,0%,0%,0%,0%
Nc1nc(-c2ccccc2F)c(-c2ccnc3ccccc23)s1 [GW560459],0%,6%,0%,0%,0%,0%,22%,0%,0%,0%
COc1ccc(-n2cnc3c(N)ncnc32)cc1 [SKF-97236],21%,7%,35%,32%,10%,0%,0%,0%,1%,11%
Fc1cccc(CSc2nnc(-c3ccc4c(c3)CCO4)o2)c1,17%,0%,0%,0%,0%,0%,6%,12%,14%,0%
CN1C(=O)C(Nc2cc(Cl)c(O)c(Cl)c2)=C(c2ccc(Cl)cc2)C1=O [SB-404321],0%,0%,0%,0%,0%,3%,16%,0%,0%,0%
COc1cccc(C2=C(N(C)c3ccccc3)C(=O)NC2=O)c1 [SB-334865],0%,28%,0%,3%,0%,4%,21%,0%,13%,0%
COC(=O)c1c(-c2ccccc2)c2cc(Br)ccc2c(=O)n1Cc1ccc(S(C)(=O)=O)cc1,0%,15%,0%,0%,0%,12%,8%,14%,28%,0%
Cl.NS(=O)(=O)c1cccc(Nc2cc(-c3ccc(F)cc3)n[nH]2)c1 [GW824645],0%,0%,0%,0%,0%,0%,0%,0%,0%,0%
Nc1n[nH]c2nnc(-c3ccccc3)c(-c3ccccc3)c12 [GW554060],0%,21%,0%,0%,0%,27%,36%,0%,16%,0%
O=C(Nc1n[nH]c2nc(-c3ccccc3)c(Br)cc12)C1CC1 [SB-708998],0%,21%,24%,7%,21%,4%,1%,7%,4%,0%
COc1cc(Nc2nccc(N3CCC(NC(=O)C(C)c4ccc(Cl)cc4)C3)n2)cc(OC)c1OC (stereo not shown) [GSK1379757],0%,4%,0%,12%,0%,3%,69%,0%,0%,0%
